In the supplement of paper PMC13380429 one finds morphology score data, which are given here for 39 compounds.

Counter-ions that a name gives are not always drawn.

The assay relates to Vero E6 infected with SARS-CoV-2. Put plainly: morphology score (similarity to uninfected cells); higher = more like uninfected cells. Conditions: 24 h.
With `CC1=C(/C=C/C(C)=C/C=C/C(C)=C/CO)C(C)(C)CCC1` [retinol] (10 µM), the morphology score was -0.0178.

`C[N+](C)(C)NCCC(=O)O` [meldonium] (10 µM) showed a morphology score of 0.253.

The compound `O=C1c2ccccc2-n2c1nc1ccccc1c2=O` [tryptanthrin] (10 µM) yielded a morphology score of 0.145.

Compound `O=C(Cc1ccc(Cl)c(Cl)c1)N1CCCC[C@@H]1CN1CCCC1` (10 µM) had a morphology score of 0.168.

Compound `Cc1cc(C(C)(C)C)c(O)c(C)c1CC1=NCCN1` [oxymetazoline] (10 µM) yielded a morphology score of 0.233.

Regarding `CN(C(=O)CN(CCO)CC(=O)N(C)C(C)(C)Cc1ccccc1)C(C)(C)Cc1ccccc1` [oxethazaine] (10 µM), the morphology score was -0.169.

The compound `O=C(O)Cc1ccc(OCc2ccccc2)c(Cl)c1` [benzofenac] (10 µM) registered a morphology score of -0.114.

`N#Cc1c(N(CC(=O)O)CC(=O)O)sc(C(=O)O)c1CC(=O)O` [Strontium Ranelate] (10 µM) yielded a morphology score of -0.000723.

The compound `CC(=O)OC[C@H](N)C(=O)O` [O-acetyl-L-serine] (10 µM) registered a morphology score of 0.0719.

In the case of `Cc1ccc(C(=O)Nc2ccc(Oc3cc4cnn(C)c4cc3-c3cn[nH]c3)c(F)c2)c(=O)n1-c1ccc(F)cc1` (0.833333 µM), the morphology score is 0.172.

Compound `O=NO` [sodium-nitrite] (10 µM) showed a morphology score of 0.176.

Regarding `CCN(CC)CCOCCOC(=O)C1(c2ccccc2)CCCC1` [carbetapentane] (10 µM), the morphology score worked out at 0.363.

Consider `Cc1ccc(/N=C/N(C)/C=N/c2ccc(C)cc2C)c(C)c1` [amitraz] (10 µM), for which the morphology score came to 0.147.

Compound `Cc1ccc(S(=O)(=O)NC2c3ccccc3Oc3ccccc32)cc1` (10 µM) came in with a morphology score of 0.173.

For the compound `O=C(O)CCCN1C(=O)c2cccc3cccc(c23)C1=O` [isodibut] (10 µM), the morphology score is 0.205.

The compound `COc1cccc2c1C(=O)c1c(O)c3c(c(O)c1C2=O)C[C@@](O)(C(=O)CO)C[C@@H]3O[C@H]1C[C@H](N2CCO[C@H](OC)C2)[C@H](O)[C@H](C)O1` [nemorubicin] (0.833333 µM) registered a morphology score of 0.0228.

Compound `O=C1NCCN1CCN1CCC(c2cn(-c3ccc(F)cc3)c3ccc(Cl)cc23)CC1` [sertindole] (0.833333 µM) showed a morphology score of -0.0791.

The compound `O=C(N[C@@H]1Cc2ccccc2N(C[C@@H](O)CO)C1=O)c1cc2cc(Cl)sc2[nH]1` (10 µM) showed a morphology score of -0.155.

`CCCCn1ccc(N2CCC(c3ccccc3)CC2)c(Cl)c1=O` (10 µM) showed a morphology score of -0.265.

Consider `COc1ccc2c(c1)C=C1Cn3c-2c(C2CCCCC2)c2ccc(cc23)C(=O)NS(=O)(=O)N(C)CCOCCN(C)C1=O` (10 µM), for which the morphology score came out at 0.153.

Regarding `O=C(NO)c1cnc(N2CCN(S(=O)(=O)c3ccc4ccccc4c3)CC2)nc1` (10 µM), the morphology score was -0.145.

`CN1CCC(Nc2ncc3ncnc(Nc4ccc(F)c(Cl)c4)c3n2)CC1` (10 µM) had a morphology score of 0.0447.

Regarding `NNCCc1ccccc1` [phenelzine] (10 µM), the morphology score amounted to 0.113.

The compound `COc1ccc(CC(=O)NC(/N=C(\NC#N)Nc2cccc3ncccc23)C(C)(C)C)cc1OC` (centres undefined) (10 µM) showed a morphology score of 0.297.

Regarding `CNc1nc(C)nc(N[C@H]2CCC[C@@H](C(=O)NCc3ccc(C#N)cc3C(F)(F)F)C2)n1` (10 µM), the morphology score is -0.0488.

Consider `CNCCc1cnc[nH]1` [N-alpha-methylhistamine-dihydrochloride] (10 µM), for which the morphology score is -0.0409.

With `Cc1nc(-c2cccnc2)sc1C(=O)Nc1ccccc1-c1cn2c(CN3CCOCC3)csc2n1` (10 µM), the morphology score is 0.215.

Regarding `OC[C@H]1O[C@@H](n2cnc3c(N[C@H]4CCC[C@@H]4O)ncnc32)[C@H](O)[C@@H]1O` (10 µM), the morphology score was 0.227.

Consider `Nc1nc2ccc(OC(F)(F)F)cc2s1` [riluzole] (10 µM), for which the morphology score was found to be 0.188.

Compound `CC[C@H](C)[C@@H]1NC(=O)[C@H](Cc2ccc(O)cc2)NC(=O)[C@@H](N)CSSC[C@@H](C(=O)N2CCC[C@H]2C(=O)N[C@@H](CC(C)C)C(=O)NCC(N)=O)NC(=O)[C@H](CC(N)=O)NC(=O)[C@H](CCC(N)=O)NC1=O` [oxytocin] (10 µM) showed a morphology score of -0.0591.

For the compound `N=C(N)NCCC[C@@H](NC(=O)[C@@H]1CCCN1C(=O)[C@@H]1CSSCCC(=O)N[C@@H](Cc2ccc(O)cc2)C(=O)N[C@@H](Cc2ccccc2)C(=O)N[C@@H](CCC(N)=O)C(=O)N[C@@H](CC(N)=O)C(=O)N1)C(=O)NCC(N)=O` [desmopressin-acetate] (10 µM), the morphology score was found to be 0.0379.

`CSCC[C@H](NC(=O)[C@H](CC(C)C)NC(=O)[C@@H](Cc1c[nH]c2ccccc12)NC(=O)[C@H](Cc1ccccc1)N(C)C(=O)[C@@H](Cc1c[nH]c2ccccc12)NC(=O)[C@@H](N)CCCNC(=N)N)C(N)=O` [antagonist-g] (10 µM): the morphology score was -0.124.

With `C[C@]12N[C@H](Cc3ccccc31)c1ccccc12` [dizocilpine-(-)] (10 µM), the morphology score came out at 0.247.

As to `O=C(CO)[C@@H](O)[C@@H](O)[C@H](O)CO` [tagatose] (10 µM), the morphology score was -0.0178.

Take `O=C(CCCCC(=O)Nc1c(I)cc(I)c(C(=O)O)c1I)Nc1c(I)cc(I)c(C(=O)O)c1I` [iodipamide] (10 µM): the morphology score was 0.0415.

The compound `CCN1CCCC(OC(=O)C(c2ccccc2)c2ccccc2)C1` (centres undefined) [piperidolate] (10 µM) displayed a morphology score of 0.17.

As to `CCO/N=C(\C(=O)N[C@@H]1C(=O)N2C(C(=O)[O-])=C(Sc3nc(-c4cc[n+](C)cc4)cs3)CS[C@H]12)c1nsc(NP(=O)(O)O)n1` [ceftaroline-fosamil] (10 µM), the morphology score came to 0.242.

Regarding `CNC(=O)c1cnn(-c2nc(N)c3ncn([C@@H]4O[C@H](CO)[C@@H](O)[C@H]4O)c3n2)c1` [regadenoson] (10 µM), the morphology score is -0.0309.

Compound `Cc1ccc2c(c1)[C@H]1CN(C)CC[C@H]1N2` [stobadine] (10 µM) displayed a morphology score of 0.0748.
